TDP1 cell CPT = growth inhibition of DT40 Tdp1-/-;hTDP1 cells with camptothecin (screen for TDP1 inhibitors). AID 686979. chicken DT40 Tdp1-/-;hTDP1 cells + 20 nM CPT, ATP luminescence, 48 h. 420,000 tested, 12% active. Potency, µM (series often up to 46.2 µM), for inactives: top-dose activity change, negative = growth inhibition, hits mostly inhibitors; also: potency is read from the fitted curve at half-maximal effect; % is scaled to controls: 0 for no effect and ±100 for the full control effect; nearly all actives have a fitted effect of over 55% in size
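Chicken DT40 Tdp1-/- cells complemented with human TDP1, 400 cells/well, exposed to compounds plus 20 nM camptothecin for at least 48 h at 37 C; viability read as ATP content by CellTiter-Glo luminescence.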
BCR signal inh = chronic active BCR signaling inhibition; ABC-DLBCL IkBa-CBG/CBR reporter, luminescence ratio, 4 h; 340,000 tested, 0.05% active; Potency, µM (series often up to 46.1 µM), for inactives: at the top dose activity change, negative = inhibition, usual class: inhibitors; active = well fitted inhibition curve with a large enough effect in the signal ratio, with a control signal flat, not every such curve was filed as active; inconclusive = small, poorly fitted or top-dose-only effect, or effect the other way, or a change in a side signal; the % refers to the signal ratio;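 also: potency is read from the fitted curve at half-maximal effect; plate controls were basal doxycycline-induced cells for no effect and cells given 10 µM MG132 for full effect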
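Cell line TMD8 (human ABC DLBCL), stably expressing tet-inducible CBG68-IkBa fusion and CBR; IMDM/0.5% FBS; cpd up to 46 uM; dox induction, 4 h, 37C/5% CO2; dual luminescence; green/red ratio; MG132 control.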
DT40 TDP1 no CPT = qHTS for Inhibitors of human tyrosyl-DNA phosphodiesterase 1 (TDP1): qHTS in cells in absence of CPT; DT40 Tdp1-/- hTDP1 cells, no CPT, ATP luminescence, 48 h; Potency, µM (series often up to 46.2 µM), without a hit: top-dose activity change, negative = growth inhibition, usual class: inhibitors; 420,000 tested, 15% active; AID 686978, 2013; also: potency is read from the fitted curve at half-maximal effect; % is scaled to controls: 0 for no effect and ±100 for the full control effect; nearly all actives have a fitted effect of over 55% in size
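Chicken DT40 Tdp1-/- cells complemented with human TDP1, screened without camptothecin (DMSO vehicle only), 400 cells/well. Compounds pin-transferred, cells incubated at 37 °C for at least 48 hr. Growth read as ATP-dependent luminescence (CellTiter-Glo, 30 min at RT).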
MCF10A rerep = induces DNA re-replication in MCF 10a normal breast cells; MCF 10A DNA re-replication, Hoechst nuclear intensity, 48 h; Potency, µM (series often up to 46.1 µM), inactives show at the top dose activity, positive = re-replication, most hits filed as activators; 350,000 tested, 2.9% active; AID 624296; also: potency is read from the fitted curve at half-maximal effect; % of control where 0% means no effect; nearly all actives have a fitted effect of over 50% in size
IL-1B inflam inh = inhibitors of inflammasome signaling (IL-1 beta secretion). THP-1 LPS/ATP IL-1B secretion, AlphaLISA, 16 h; hits give low values. activity change, % at 57.5 µM. 360,000 tested, 4.7% active. AID 743279; in the data active = activity change below about -50%; inconclusive = mostly about -30% to -49%; also: % is scaled to controls: 0 for no effect and ±100 for the full control effect
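Secreted IL-1B measured by AlphaLISA bead assay after 16 h compound exposure of THP-1 cells; compounds (final up to 57.5 uM) added 1 h before LPS (250 ng/mL) and ATP (1.25 mM) stimulation; lower signal means less secretion.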
SW480 rereplic = DNA re-replication induction in SW480 cells | SW480 DNA re-replication, Hoechst DNA content imaging, 48 h | Potency, µM (titrated, usually from 46.1 µM), inactives show top-dose re-replication activation, most hits filed as activators | 340,000 tested, 1.8% active; also: potency is read from the fitted curve at half-maximal effect; % of control where 0% means no effect; nearly all actives have a fitted effect of over 55% in size
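Hoechst fluorescence of nuclei (405 nm excitation, 500-530 nm emission) measured by plate-scanning imager after 48 hr compound exposure at 37 C; re-replication scored as increased number of nuclei with elevated intensity.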
Numbers without * were called inactive; ? = inconclusive; nt = no result given; ! = a repeat was not active; [ ] = remark or other dose. This is a sample that favours compounds with a hit; in the whole collection about 19% have one here. Unless noted, calls follow the shape of the dose curve; as a rule, active = well fitted curve in the direction sought with a large enough effect; inconclusive = small, poorly fitted or top-dose-only effect, or another doubt; inactive = no such curve, though single readings can be large; an effect the other way counts as inactive or inconclusive.

SMILES	TDP1 cell CPT	BCR signal inh	DT40 TDP1 no CPT	MCF10A rerep	IL-1B inflam inh	SW480 rereplic
C(=N\Nc1nc2ccccc2[nH]1)/c1ccncc1	2.3%	?	-26.9%	?	-22.1	-7.2%
COc1cccc(CNC(=O)COC(=O)c2c(NC(C)=O)sc(C)c2C)c1	-27.7%	-0.8%	?	1.9%	9.2	16.4µM*
Cc1ccc(NC(=O)c2ccc(F)c(S(=O)(=O)N3CCc4ccccc4C3)c2)cc1F	?	2.6%	23.1µM*	nt	nt	nt
CCOC(=O)c1sc2nc(CC(=O)OC)nc(NCCN3CCOCC3)c2c1C	-6.1%	?	?	3.1%	5.7	-8.0%
CCCOc1cc(N)ccc1C(=O)OCCN(CC)CC	0.128µM*!	-4.0%	?	-5.3%	23.1	-10.2%
Cc1cc(CCNC=O)c(C)c2c1oc1ccccc12	0.3%	nt	-1.5%	16.0%	-23.8	8.6%
CCc1cc(C(=O)N=Nc2c(O)[nH]c3c(Br)cc(Br)cc23)c2ccccc2n1	20.6µM*	-10.1%	?	?	50.9	?
CCOC(=O)c1cc(C)n(Cc2ccc(OCC)c(OC)c2)c1C	11.2µM*	?	?	15.0%	-26.2	22.8%
Cn1nc(N)c2ncc(-c3ccc(Cl)cc3)nc21	-8.1%	nt	-4.3%	nt	0.0	nt
CCOC(=O)c1c(NC(=O)COc2ccc(F)cc2)sc2c1CCC(C)C2 (stereo not drawn)	-24.2%	nt	?	nt	nt	nt
Cc1cccn2c(=O)c3cc(C(=O)NCc4ccccc4)c(=N)n(CCCN4CCOCC4)c3nc12	?	nt	?	14.4%	-27.7	5.17µM*
CC(C)(C)c1cc(Cl)ccc1OCCn1ccnc1	-3.9%	-1.8%	?	19.8%	-52.6*	1.9%
CCOc1ccc(C)cc1S(=O)(=O)n1nc(C)cc1C	-0.2%	-0.1%	0.5%	6.8%	13.6	-13.9%
COc1ccccc1OCCSc1nc2ccc([N+](=O)[O-])cc2s1	?	7.1%	?	9.0%	-15.7	nt
CCCCNC(=O)C1(C)CCCCN1C(=O)c1ccc2sccc2c1 (stereo not drawn)	?	nt	16.4µM*	nt	11.2	nt
COc1cc(C(=O)Nc2cc3c(cc2N2CCCCC2)n(C)c(=O)n3C)cc(OC)c1OC	20.6µM*	-8.0%	14.6µM*	3.2%	-1.4	-2.2%
CCc1ccc(C(C(=O)NC2CCCC2)N(C(=O)/C=C/C(=O)Nc2cc(C)on2)c2ccccc2C)cc1 (stereo not drawn)	16.4µM*	-3.0%	16.4µM*	14.6%	-63.2*	?
CCOc1ccccc1N1CCN(C(=O)c2c(Cl)cnn2C)CC1	-0.2%	-0.1%	-16.3%	2.6%	0.0	1.9%
Fc1cccc(CCN2CCN=C2Nc2ccccc2)c1	0.3%	-6.2%	-11.2%	14.8%	14.1	-12.3%[9.22 µM]
Cc1ccc(Cc2c(-c3ccc(Cl)cc3)nc3c(C)cc(Br)cn23)cc1	23.1µM*	nt	16.4µM*	nt	81.4	nt
O=C(Nc1ccnn1C1CCN(Cc2ccc(CO)o2)CC1)c1cccc(F)c1	-5.4%	nt	?	nt	-24.0	nt
O=S(=O)(NCCN1CCOCC1)c1ccc(-c2ccc(S(=O)(=O)NCCN3CCOCC3)cc2)cc1	-19.2%	?	-13.2%	-1.4%	1.4	-12.9%
CN1/C(=C\C=N\NC(=O)c2ccc(O)cc2)C(C)(C)c2ccccc21	20.6µM*	?	18.4µM*	28.7%	-5.9	-0.9%
CC[C@]12c3[nH]c4cc(-c5ccco5)ccc4c3CCN1C(=O)[C@@H](CC(=O)NC/C=C(\C)CCC=C(C)C)C[C@@H]2C(=O)N1CCN(C(=O)c2ccco2)CC1	?	?	20.6µM*	?	?	0.8%
CC[n+]1c(/C=C/Nc2ccccc2)sc2ccccc21	5.8µM*	8.4%	2.91µM*	31.2%	-102.2*	?
SMILES	TDP1 cell CPT	BCR signal inh	DT40 TDP1 no CPT	MCF10A rerep	IL-1B inflam inh	SW480 rereplic
COc1ccc(NC(=O)N2CC3(CCN(C(=O)c4ccc(OC)cc4)CC3)C2)cc1	1.6%	nt	-9.5%	nt	nt	nt
O=C(NC(=S)Nc1ccc(CN2CCCCC2)cc1)c1cc2ccccc2o1	23.1µM*	-1.5%	20.6µM*	-0.8%	-4.7	?
CCOC(=O)c1c(-c2cccs2)csc1NC(=O)CN1CC(C)OC(C)C1 (stereo not drawn)	25.9µM*	-0.3%	23.1µM*	20.6µM*	0.0	?
O=C(Cc1ccccc1)NCCc1csc2nc(-c3ccc(Cl)cc3)nn12	11.6µM*	nt	9.2µM*	nt	nt	nt
C[C@@H](c1ccccc1)N1C[C@@H](COCc2ccccc2)Oc2cc(N3CC[C@@H](O)C3)ccc2S1(=O)=O	?	nt	?	nt	-16.9	nt
CCC[C@H]1CN(Cc2cccnc2)C(=O)[C@@H]1CC(=O)Nc1ccc(Br)cc1	-29.7%	nt	?	nt	-21.8	nt
O=C(NS(=O)(=O)Nc1ccccn1)c1c[nH]c2ccccc12	7.3%	3.6%	-0.9%	-3.3%	22.9	-2.6%
Cc1[nH][nH]c(=O)c1C(c1c(C)[nH][nH]c1=O)c1cn(Cc2ccc(F)cc2)c2ccccc12	6.51µM*	?	5.17µM*	?	-101.2*	9.2µM*
FC(F)(F)c1ccccc1-c1nc(NCc2cccnc2)c2ccccc2n1	-16.3%	nt	-7.3%	nt	nt	nt
CC(C)(C)OC(=O)N1CCN(C(=O)OCC2c3ccccc3-c3ccccc32)CC1C(=O)O (stereo not drawn)	23.1µM*	nt	?	6.0%	0.0	-11.2%
CC(C)Oc1ccc(CNC(=O)c2cccc(NC(=O)c3nsc4ccccc34)c2)cc1	4.61µM*	nt	9.2µM*	nt	nt	nt
CCC(=O)Nc1cccc(C(=O)c2ccccc2)c1	-17.0%	-3.6%	-9.5%	-4.0%	-0.5	-11.2%
CC[C@]12C(=O)N(C)C[C@H]([C@@H]3C(=O)N(C)C(=O)[C@@H]31)N2C(=O)c1ccc(Cl)cc1	7.8%	nt	-17.1%	5.6%	-0.4	-1.5%
Cc1ccc(C)c(S(=O)(=O)NCC(c2ccco2)S(=O)(=O)c2ccc(F)cc2)c1 (stereo not drawn)	1.3µM*	?	1.16µM*	nt	nt	nt
Cc1cc(CN2CCCCC2C(=O)Nc2ccc(Oc3cccnc3)cc2)oc1C (stereo not drawn)	?	?	?	-13.9%	-3.0	16.5%

From PubChem
